Experimental data: PubChem BioAssay (EPA / NIEHS)
Values joined by “and” are separate entries in the source; they are usually repeats but may differ in a detail not shown here. Equal values may be shown once. A structure can be active in one record and inactive in another. Active and inactive are the calls of the source. How the source made its calls: active means hit-call score of the fitted dose curve at least 0.9, where 1 is the maximum; inactive means score below 0.9.

Experiment: APR_HepG2_MitoMembPot_24hr: Apredica 24-hour HepG2 Assay for Mitochondrial Membrane Potential (AID 2282911)
Conditions: imaging, actives raise or lower the signal
Description: APR_HepG2_24hr is a cell-based, multiplexed-readout assay that uses HepG2, a human liver cell line, with measurements taken at 24 hours after chemical dosing in a 384-well plate.APR_HepG2_MitoMembPot_24hr is one of 10 assay component(s) measured or calculated from the APR_HepG2_24hr assay. It is designed to make measurements of dye binding, a form of membrane potential reporter, as detected with fluorescence intensity signals by HCS Fluorescent Imaging technology.Data from the assay component APR_HepG2_MitoMembPot_24hr was analyzed into 1 assay endpoint. This assay endpoint, APR_HepG2_MitoMembPot_24hr, was analyzed with bidirectional fitting relative to DMSO as the negative control and baseline of activity. Using a type of membrane potential reporter, gain or loss-of-signal activity can be used to understand changes in the signaling. Furthermore, this assay endpoint can be referred to as a primary readout, because this assay has produced multiple assay endpoints where this one serves a signaling function. To generalize the intended target to other relatable targets, this assay endpoint is annotated to the cell morphology intended target family, where the subfamily is organelle conformation.
Cells were treated with dimethyl sulfoxide (DMSO) as a solvent control at a final concentration of 0.5% v/v or with compounds in DMSO with a resulting final DMSO concentration of 0.5% v/v. Compound treatment was done at concentrations of 0.39, 0.78, 1.56, 3.12, 6.24, 12.5, 25, 50, 100, and 200 uM in duplicate on each plate. Cells were treated with compounds for 1, 24, or 72 hr. Carbonyl […] m-chloro-phenylhydrazone (CCCP) and taxol were used as positive controls for mitochondrial function and cytoskeletal stability, respectively; DMSO served as the negative control for this experiment. Cells were fixed by the direct addition of 50 uL formaldehyde in Hank's Balanced Salt Solution (HBSS) to a final concentration of 3.7%. After incubation in the fixation medium for 30 min at room temperature (293-298 K), cells were rinsed twice with HBSS and treated with cell permeabilization buffer (16 uL of 0.5% Triton X-100) for 10 min at room temperature (293-298 K) before labeling. For mitochondrial membrane potential and mitochondrial measurements, pre-fixed cells were incubated with 50 uL of MitoTracker Red CMXRos (Invitrogen) at a concentration of 250 nM for 30 min before fixation. In the remaining cases, post-fixed cells were labeled by incubation with a multiplexed mixture of primary antibodies in HBSS for 60 min at room temperature (293-298 K) to detect immunoreactivity of c-Jun (1:500), phospho-histone H3 (1:100), phospho-histone H2A.x (1:200), p53 (1:400), alpha-tubulin (1:200) and Hoechst 33342 (2 ug/mL). Cells were labeled for multiplexed imaging on two separate plates: a) Hoechst 33342, MitoTracker Red, phospho-histone H3, and alpha-tubulin, and b) Hoechst 33342, phospho-histone H2A.x, and c-Jun. A final rinse with HBSS (50 uL) was performed before analysis. The primary and secondary antibodies for the proteins were phospho-histone H3 (rabbit anti-phospho-histone H3 and FITC-donkey anti-rabbit IgG), phospho-histone H2A.x (mouse anti-phospho-histone H2A.x and FITC-donkey anti-mouse IgG), c-Jun (rabbit anti-phospho-c-Jun and Cy3-donkey anti-rabbit IgG), p53 (sheep anti-p53 and Cy5-donkey anti-sheep IgG), alpha-tubulin (mouse anti-alpha-tubulin and Cy5-donkey anti-mouse IgG). These antibodies are available as the CellCiphr HepG2 assay kit (Millipore).Digital images of each well were captured using a Cellomics ArrayScan VTI (Thermo Scientific Cellomics) (0.8 NA objective, 0.63x optical coupler, and XF-93 filter set) at 20x magnification. The images were acquired using the autofocus feature of the ArrayScan instrument, which entails the following steps. First, the camera focuses on channel 1 (Hoechst 33342), where nuclei are identified. Second, a Z offset of 1 um is used for capturing mitochondria (MitoTracker Red). […]

Structure (SMILES)	AC50	outcome
CCCN(CCC)c1c([N+](=O)[O-])cc(S(N)(=O)=O)cc1[N+](=O)[O-]	31.6 µM (active) and 117 µM (active) and 110 µM (active)	inactive
Cc1c(F)c(F)c(COC(=O)C2C(/C=C(\Cl)C(F)(F)F)C2(C)C)c(F)c1F (stereo not given)	–	inactive
O=C(O)c1nc(Cl)ccc1Cl	–	inactive
CC(Oc1ccc(Cl)cc1Cl)C(=O)O (stereo not given)	–	inactive
CCc1nn(C)c(C(=O)NCc2ccc(C(C)(C)C)cc2)c1Cl	–	inactive
COP(N)(=O)SC (stereo not given)	–	inactive
CCON=C(CC)C1=C(O)CC(c2c(C)cc(C)cc2C)CC1=O (stereo not given)	–	inactive
N#Cc1nn(-c2c(Cl)cc(C(F)(F)F)cc2Cl)c(N)c1S(=O)C(F)(F)F (stereo not given)	–	inactive
Fc1ccc(Oc2ccnc3cc(Cl)cc(Cl)c23)cc1	–	inactive
CON(C)C(=O)Nc1ccc(Cl)c(Cl)c1	28.9 µM (active)	–
N#CC(CCc1ccc(Cl)cc1)(Cn1cncn1)c1ccccc1 (stereo not given)	–	inactive
COc1nc(C)nc(NC(=O)NS(=O)(=O)c2ccccc2Cl)n1	–	inactive
C=CC1(C)OC(=O)N(c2cc(Cl)cc(Cl)c2)C1=O (stereo not given)	–	inactive
COP(=S)(OC)Oc1nc(Cl)c(Cl)cc1Cl	–	inactive
N#Cc1cc(Br)c(O)c(Br)c1	89.4 µM (active)	–
OC(c1ccc(Cl)cc1)(c1cncnc1)c1ccccc1Cl (stereo not given)	31.5 µM (active)	–
CC(C)Oc1cc(-n2nc(C(C)(C)C)oc2=O)c(Cl)cc1Cl	–	inactive
CCOC(=O)C(Cl)Cc1cc(-n2nc(C)n(C(F)F)c2=O)c(F)cc1Cl (stereo not given)	–	inactive
O=C(Nc1ccccc1)Nc1ccnc(Cl)c1	–	inactive

Structure (SMILES)	AC50	outcome
C=CCC1=C(C)C(OC(=O)C2C(C=C(C)C)C2(C)C)CC1=O (stereo not given)	112 µM (active)	inactive
COC(=O)C(C)Oc1ccc(Oc2ccc(Cl)cc2Cl)cc1 (stereo not given)	129 µM (active)	inactive
CCCCNC(=O)n1c(NC(=O)OC)nc2ccccc21	–	inactive
Oc1ccccc1-c1ccccc1	–	inactive
CCOC(=O)CC(SP(=S)(OC)OC)C(=O)OCC (stereo not given)	–	inactive
CS/C(C)=N/OC(=O)N(C)SN(C)C(=O)O/N=C(\C)SC	–	inactive
COc1ccc(C(c2ccc(OC)cc2)C(Cl)(Cl)Cl)cc1	–	inactive
CN(C)C(=S)SSC(=S)N(C)C	–	inactive
O=C(O)COc1nc(Cl)c(Cl)cc1Cl	–	inactive
C#CCOS(=O)OC1CCCCC1Oc1ccc(C(C)(C)C)cc1 (stereo not given)	6.31 µM (active)	–
CCNc1nc(Cl)nc(NC(C)C)n1	–	inactive
CC1COC(Cn2cncn2)(c2ccc(Oc3ccc(Cl)cc3)cc2Cl)O1 (stereo not given)	105 µM (active)	–
CCCCC(CC)COC(=O)c1ccccc1C(=O)OCC(CC)CCCC (stereo not given)	–	inactive
CNC(=S)S	–	inactive
CCCC1COC(Cn2cncn2)(c2ccc(Cl)cc2Cl)O1 (stereo not given)	12.8 µM (active)	–
CNC(=O)ON=CC(C)(C)SC	–	inactive
COC(=O)N(OC)c1ccccc1COc1ccn(-c2ccc(Cl)cc2)n1	0.332 µM (active)	–
CCOc1cc(Oc2ccc(C(F)(F)F)cc2Cl)ccc1[N+](=O)[O-]	–	inactive
